Results taken from the supplement of paper PMC13380429.

Tests used:
[1] = test system: Vero E6 infected with SARS-CoV-2; assay: morphology score (similarity to uninfected cells); higher = more like uninfected cells; conditions: 24 h
[2] = test system: Vero E6 infected with SARS-CoV-2; assay: SARS-CoV-2 infection rate relative to infected DMSO; higher = more infection, active = 60 or less; conditions: 24 h

Compound | morphology score [1] | SARS-CoV-2 infection rate [2]
O=C1C(O)=C([C@H]2CC[C@H](c3ccc(Cl)cc3)CC2)C(=O)c2ccccc21 [atovaquone] (0.833333 µM) | 0.028 | 106% (inactive)
C[C@H]1COC2=C1C(=O)C(=O)c1c2ccc2c1CCCC2(C)C [cryptotanshinone] (10 µM) | 0.0318 | 100% (inactive)
CC12CC3CC(C)(C1)CC(N)(C3)C2 [memantine] (10 µM) | 0.0122 | 110% (inactive)
c1ccc([C@@H]2C[C@H]2NC2CCNCC2)cc1 (10 µM) | -0.09 | 114% (inactive)
C[C@](N)(Cc1ccc(O)cc1)C(=O)O [metirosine] (10 µM) | -0.111 | 112% (inactive)
Cn1c(COP(=O)(NCCBr)NCCBr)cnc1[N+](=O)[O-] (10 µM) | 0.0413 | 106% (inactive)
CCC(C)n1ncn(-c2ccc(N3CCN(c4ccc(OCC5COC(Cn6cncn6)(c6ccc(Cl)cc6Cl)O5)cc4)CC3)cc2)c1=O (centres undefined) [itraconazole] (10 µM) | 0.0302 | 104% (inactive)
